Experimental data reported in the supplement of paper PMC10681739.
± gives the standard deviation of the averaged measurements. Whole data set: some 4,100 sequences, median “arbitrary fluorescence units” near 780, cut for the highest 2% near 22,000. Many of the other results were omitted from the sample, so the highest values are more common in it than they were.

What follows are sequences tested against T1, ETS1 (UniProt P14921) (assay: ETS1 binding intensity (PBM fluorescence), ETS1 alone (arbitrary fluorescence units); higher = stronger binding). Settings: ETS1 concentration 1 nM; RUNX1 concentration 0 nM.
T1 sequence: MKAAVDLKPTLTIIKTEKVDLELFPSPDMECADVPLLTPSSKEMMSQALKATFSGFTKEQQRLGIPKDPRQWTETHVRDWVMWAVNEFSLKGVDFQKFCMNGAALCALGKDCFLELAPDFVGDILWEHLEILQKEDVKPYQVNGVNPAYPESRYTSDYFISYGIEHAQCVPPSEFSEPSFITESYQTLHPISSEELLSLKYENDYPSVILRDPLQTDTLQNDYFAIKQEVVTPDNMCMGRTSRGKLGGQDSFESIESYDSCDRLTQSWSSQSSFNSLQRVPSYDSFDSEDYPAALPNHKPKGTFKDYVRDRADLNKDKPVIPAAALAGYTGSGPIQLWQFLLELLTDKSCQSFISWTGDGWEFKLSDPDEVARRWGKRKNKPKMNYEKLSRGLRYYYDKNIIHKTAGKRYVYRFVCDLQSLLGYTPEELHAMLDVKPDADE
Procedure: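 gcPBM on 36-bp genomic-derived probes (partner site mutated) containing one ETS1 site and no RUNX1 site. Recombinant human ETS1 (1 nM) was incubated alone or with RUNX1 (25 nM) and detected by anti-ETS1 antibody fluorescence. Values are medians over 4 replicate spots (not normalised). The probes sit in constant array flanks that are not printed.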

In order of falling ETS1 binding intensity:
1. GGCACTTCCGGTCCTGACCTGAAGCGCTCACCGTCA  55000
2. AACATCCGGTTCCCGGTTCTGCCCCCTACCCCAGCT  49100
3. AGGACCGGAAGTGCCCGAGGGCGGCCGGAGAACGGT  45500
4. GCCACTTCCGGTCACTCCCCTCAGCGGCCTCGCGCT  39600
5. CGTTTCCTGTCTGGGACTGCGCCCACGCGATCACGT  38800
6. ACAACTTCCTGTGGGATTTTTGGTGTCTACGGCTCA  37400
7. AGCCGCCACTTCCTGTCTCTGAGGGTGCATGCTCTT  36000
8. CAACAACCGGAAGTGGGGCGGGCCGTAGTACCCGCC  35100
9. TATTTCCTGTGCACAGAAGCAGCTGGGCCGAAGAGT  34400
10. GCGAGCACTTCCGGTGTGTGAGCCTGCTGTTGCTAC  32800
11. ACCAACCGGAAGTGATCGTGTCGTGGCCGAAGGAGG  32300
12. GGTCTCTGCTTCCGGTCCTTGGGGTAGCACCTCTGT  32000
13. TTTCGAGAAAACCGGAAGTGCGTGGACACGCCCCGC  31500
14. AACAGTACTTCCGGGGCAAGTGAGCGCCTACAAGGC  30400
15. TCGCTTCCGGTGTCGGTTACAGACTGGGGTTGCCAT  30000
16. TGAGCCCTACTTCCGGTGGTGCTGTGCTCTGCCCCT  29700
17. TCTAAATCACTTCCTGTTACAGAAACTACAGGCCTG  26900
18. CACTTCCGGGTCGTCAGCTCAGTTCTGCTGTTTCTG  26000
19. GGGCCCACATCCGGCGCGCGCAACAGCAGCCTACTG  25800
20. TCCCCACACTTCCGGCCCCGCGCGCACAGCCGCACC  25400
21. ATTACATCCGGGCTCCGCGACACGCCCGAACCCCAA  25300
22. AGGCTCATTTCCTGTTTTCATGTAGTTTAGAGAAAA  24300
23. TTCAGGTGACTTCCGGCCGGACCTCTGAGGACGCGG  24100 ± 4200
24. ATGAGCTATTTCCTGCCTTGTTGTCAGAGCCAGACT  23500
25. GGCTGCGACTTCCGGACTGCTCCTGGCCGCTGGGGG  22900 ± 1200
26. TGGCTGTCACTTCCTGTCCCACTGTCGTTCCTGGGA  20600
27. GCACTCATTTCCTGTCCCCTGTAGTTTAAAGGTTTT  19700
28. CAGCCGACTTCCGGGGTGGGGCTTGCTGCCGCTGAG  19300
29. CTTCTACTTCCTGCCCCGCCCCCAGCTGTGCTCACA  17900
30. CGGCCTCTTCCGGTCACCTGGCCCGTCGCTGTCCCG  17300
31. GCTTGTCTTCCGGTTTCGTCGCCGCCGTAGGCGCAC  16700
32. GGAGGGGCTGGCCGGAAGTGAACCGAAGAGCACGCT  16700
33. CTCTTCCGGCCGCGAGGAGCGCGACAGCGGCCCCTG  14400
34. AAATGAGCGGAGGTTGAGCCCTACTTCCGGTGGTGC  14100
35. CACTTCCTCCTCGGGGGCCTCAGAAAATCACAGGGC  13200
36. AGACGGGACCGGAAGCCGGGCCGTAGGCGGCCGGGC  12100
37. GACCACTTCCTTTCTGTGTTTTGGGGTTTCACAACT  11900
38. ACTTGACTTCCTGTGGGGTGTCTGGTGTCTGCACTT  11700
39. GCGCCCCGCTTCCGGGGCCGCCCTAAACGGCGGCCG  10100
40. AACTTCCTTCCCGAGAGCCTGAAGCAGCCGTAGGCC  9120
41. TGCTTCCCGTCCGTGTCGCGGCCCTGGGGTTGGCGG  8550
42. CCGCGTCCTCAGAGGTCCGGCCGGAAGTCACCTGAA  8340 ± 1500
43. CACTCCCCTCCCGAGGTCACACTTCCGGCGGCCACC  7960
44. CTAAAGGCAGGGACTACAAACACTTCCTGTTTGTGT  7710
45. AGCACCAGTGTTGTCTCTGCTTCCGGTCCTTATGGT  7490
46. GGGGCAGGAAGTGGAGGTTTGAAGTGCTTTAGAGTA  7390
47. AGTTTCCTGAACTCAGAGCACAGTTCTGGTGCAGAA  6300
48. TCCCTCCTTCCGCTCTGGTTTTGGGGTTGCTTGCTG  6220
49. TACCTACAGGAAATGAGACACACCTCAGGCCGATCC  5550
50. GGGCCCCTCAGCCCGACCGCCTGACCGGAAGTGCAG  5030
51. TCGGGCTGCCGAAGAGCAGCTATTTCCTGTCTGCAC  5010
52. TGGGGCTCTTCCTGCTTATGTGAGCACAGCACCTTG  4750
53. GTTGCAAAGGCGCCTACAACTACTTCCGCTTCTAGT  4670
54. CAACTCCGGCGCCCTCAGGCCACTTCCGCCTATGTA  4590
55. CCCGGAGGACGTCCGGCCTCTGTGAGCCGCCACCTT  4500
56. TGACAGACCCGGAAATAAGAGGAGACAACACACTTG  4440
57. GGGGACCGGAAAGGGAGGGGTGGGCCGTAGGCGCCG  4430
58. GCGGAGGGAAGCGGAAATACTTGCAGTGGGGGCGAC  3700
59. TTGGTGACCTCTTCCTGTCCGCTGGGGTGTTGTTAC  3680
60. TATATGCACAGGAAGTCCCTTACAACCTACTCTGTT  3590
61. TGAGGTGCTAAAGCACCAAGCACTTCCTGCTGTTAG  3380
62. TCAAGAAAACAGGAAACTCTCAAATCCAAGTTCTGA  3280
63. GACGGCCGCTTTTGGCGCGGGACTTCCTGCCTGGCC  3070
64. TCCCGCTTCGGCCAACAGCCGGGCCACTTCCGGGGC  2910
65. CCCCGTTACGCCCATCCGGCTCCCGAATAGGGCGTC  2610
66. CCATTCCTACGGCCTTCATTGCTGCATCCGGTGGAG  2480
67. CGGGTTAAACAGCAGCCGCGCCCACACTTCCGGGGT  2120
68. CTTAGCACTTGTAGTCAGCCTGCTTCCGGCTGTGGC  2100
69. GTCCAACAGCAGCCAGGCAAGCACATCCTGCCCCAC  1980
70. ACGCGCGCGGGGGAGGTGGCTTCTTCCGGCCGGGCC  1860
71. TGCTGCACCCCAGCCCCTTTCTCTTCCGGTTCTAGG  1850
72. GCAGAGAGGAAGTGTGGGGGTGGAGGAGGCCGAAGA  1840
73. CTTACTATATTAACGCCGGTACACATCCGCCCGACA  1800
74. CTGCCTTTCCTGCTAGGGTACAAATCACAGCCTTAG  1670
75. GGCTGCGCCGGCTGGGGTGTTCCTCCGACTTCCGGA  1590
76. CAGTCTGGCCATGAGGTGCCACTTCCTCTCTGGTTT  1550
77. TTCTATCCTGCCTTGCATGTCTTTAATCACACTGAG  1540
78. AAACTACTTCCCCATATCATCTGTAGCTTGCACAAC  1180
79. TTTAAGGTTCATGCTGTACTCAGAACATCCTGTTCT  1150
80. CTCCCACATCCGAAGCGGCGCAACTCACAACAGCCT  1140
81. GTCGGAAGTGGCCGTGAGCCCAAGCCGAGGTCCCGG  1130
82. CCTGCTGCTGTCAGCCCTGTCTCTTCCTGTTTCTGC  1030
83. GATGAGGGCTTGCGCGCAAACAGCCCGGAAATGAGG  1010
84. TGGATAGTGGGACACCTCAACAGGATGTTAGTGAGG  858
85. CGTGTGAGGGGGCGCAAGGCAGCGGCAGCTTCCGCC  830
86. GGCGGGAGAGGAAGCCGGGCGGCCGAAGCTGCCTGT  811
87. CCCTCCGGCCCTCAGCCCTGCCCAAACGGAAGTGCT  787
88. CCTGAGCGCCCGGAAGGAAGGCTGGGGTAGGTTGTC  756
89. CCAACAGCAGCGCTACTCCCGGCCGCTTCCGCCTGG  748
90. TAAAATTTCGGGAGGGGACTTGGTCCTTCCTGTTGC  735
91. CTCAGACCCTCAGTGAGGTCTGACGTCATTTCCTGC  734
92. GACTGCGCCGGACGCGCCAGCCCTGCGCGATGACGT  678
93. CTGACTTGTTGTAGTCTCTGCCACTTCCTGAGGTGT  668
94. CAGGACCCCTGTACTCCGGGTGAAGCGGAAGCGCAG  667
95. CAGCCAGCGCACCTCCTCCTCAGCTTCCTCTGGTGC  620
96. CTCTTGGCGGACGTTCCACATTGCCACTGACTTTGT  616
97. CTCGGCCAGGAAGCACTGAGCCACTTCGGCATCGCA  591
98. CAGCTGCAGGCCTGGGTGTACGGAGCCCGGAACAGG  567
99. TGCGCCAGCGGGAGGGAGCAGTTCCGGGTACGGTGC  563
100. CTCTGGGAGGCCGCCGCTTTCCACCGGAAAGAGGGT  555
101. TTGCATGTAGTTTAGGCTGTAGTTTCCTCCTGTAGT  534
102. CGGCCGCCGTTTAGGGCGGCCCCGGAAGCGGGGCGC  531
103. GCCGCCGTAGATTCGACACAAAACCCGGAAGGACCC  530
104. CAAAGTGATGGGGGAAATGGTTGTAGTTTTGGGTGG  514
105. TGTTGACTCAGGAAGATGATGGCTGAGGGGGCTGCA  509
106. CGAAGAGGAAACAAAGAAAGGTGCTGTTCTGGCGCC  506
107. TTATCTGTCGTTCTTTTATGGGGTGGGCTTCCTCTG  503
108. CTCGTGTTTTGTAGCTGTGTTCTGTCCGGTCAGTTG  502 ± 32
109. CCGCGAACAGCAGAATTCCCGCCTTCCGCAGCCCGG  480 ± 6.2
110. CCAGACCCGGCGGAACTACCGTGCCCTCAAGGCAGC  477
111. GGCAGGAAAGAGCTGATGCATTTCAACAGCAGCCTG  477
112. CCGACCCCAGCTTCCCGGGGTTGAGGCCCTGCCTCC  462
113. CTCGGCCAACGCGTGCTCCACTCGGAAGTGGTGCCG  457
114. TGAACTCCGCCCAGCGCGATCCGGAAGCCTAGCGCC  443
115. AGGTACAACACCAGACGGTAGGCCAGGAAATCGCAG  407
116. TTCAGGCGGCAAAGAACAGACCTGCAGGAGGAAATA  404
117. AGAAGTGCAGTGGAGGAGGGCCGGAACGGTGACTAT  393
118. AGCAACCTACTACCCGGCGCCTGATTCACTTCCCTC  391
119. ACAAAGTCAGTGGCAATGTGGAACGTCCGCCAAGAG  384
120. TCCGTGAGGTGCAGCAGGTCGGTAGGCGGGAAATGG  378
121. GGAGCGCGCTGGGGACGTTTAAAGGAAATTTACAAT  363
122. GATGGGCTGGGGATGTGGCCTGTTTGCCGCTGGCGA  361
123. GAGAAAGCAGCGCCCCAGCGCGCCTTCCGCCACGCC  328
124. CTTACGGCCTCGCGCCATGGGCAGTATCCGCCGCCA  328
125. CTCCGCGCAGCCCCAGAGACCCTTGGGAAGTGTGGT  320
